# Measured values: PubChem BioAssay (Tox21)
# Records with an inconclusive call do not appear. Calls of active or inactive are those of the source. The call rests on the fitted dose curve; in most records, active means well fitted cell-killing curve with a large enough effect in the repeat runs; inconclusive means weak or mixed curves; inactive means flat fitted curve, though single readings scatter.
# Assay: qHTS RealTime-Glo MT Cell Viability Assay in HepG2 cells - 8 hour (AID 1224873); further: nearly all actives have a fitted effect of over 55% in size
# Conditions: RealTime-Glo luminescence; series mostly up to 76.8 µM; viability change, negative = cytotoxic: at the top concentration
# Source text: National Center for Advancing Translational Sciences [NCATS]
# NIH Chemical Genomics Center [NCGC]
# U.S. Environmental Protection Agency [EPA]
# National Institutes of Environmental Health Sciences [NIEHS]
# National Toxicology Program [NTP]
# U.S. Food and Drug Administration [FDA]
# Measure of cell viability is critical in the cell-base assay. Analysis of cell viability is necessary for the characterization of cell responses to cytotoxic drugs and environmental stress. A RealTime-Glo MT Cell Viability Assay to monitor cell viability in real time of continues cell culture during 40 hours of compound treatment was used to screen Tox21 10K library compounds in HepG2 cells. The RealTime-Glo MT Cell Viability Assay is a nonlytic, homogeneous, bioluminescent method to measure cell viability in real time using a simple, plate-based method. The assay involves adding NanoLuc luciferase and a cell-permeant prosubstrate to cells in culture. Viable cells reduce the proprietary prosubstrate to generate a substrate for NanoLuc luciferase. This substrate diffuses from cells into the surrounding culture medium, where it is rapidly used by the NanoLuc Enzyme to produce a luminescent signal. The signal correlates with the number of viable cells, making the assay well suited for cytotoxicity studies.
# Tox21 Assay Protocol Summary:
# The mixture of HepG2 cell suspension and reagents were dispensed at 600cells/6 ul/well in 1536-well tissue culture treated black solid bottom plates using a Multidrop dispenser. After the assay plates were incubated at a 37 C/5% CO2 incubator for 5 hours, 23 nL of compounds dissolved in DMSO, positive and negative controls was transferred to the assay plate by a pintool work station. The plates were incubated at 37 C for 40 hours. The luminescence intensity were measured at 0h, 8h, 16h, 24h, 32h and 40h time points using ViewLux plate reader during compound treatment.
# On the % scale 0 is the no-effect control and ±100 the full control effect.
row,SMILES,"viability change, negative = cytotoxic"
1,COP(=O)(OC)O/C(C)=C/C(=O)N(C)C,3.7% (inactive)
2,COC(=O)c1ccc(CBr)cc1,3.3% (inactive)
3,Clc1ccc(C(Cl)(Cl)Cl)cn1,-4.07% (inactive)
4,C=C(C)[C@H]1CN[C@H](C(=O)O)[C@H]1CC(=O)O,4.49% [at 35.3 µM] (inactive)
5,CC(C)(C)NC[C@H](O)c1ccc(O)cc1Cl,-0.703% [at 35.3 µM] (inactive)
6,C=CCCC#N,-0.443% (inactive)
7,O=P(O)(O)c1ccccc1,-1.06% (inactive)
8,CCC(C)(C#N)N=NC(C)(C#N)CC (stereo not given),-0.649% (inactive)
9,COc1ccc2c(C(=O)c3ccc(Cl)cc3)c(C)n(CC(=O)O)c2c1,-3% [at 35.3 µM] (inactive)
10,CCN(CCO)CCO,3.13% (inactive)
11,C1CN2CCC1CC2,1.95% [at 35.3 µM] (inactive)
12,CCCN1CCC[C@@H]2Cc3[nH]ncc3C[C@H]21,-1.15% [at 35.3 µM] (inactive)
13,C[C@H](CN1CCOCC1)C(C(=O)N1CCCC1)(c1ccccc1)c1ccccc1,-12.7% (inactive)
14,CNC(=O)O/N=C(/CSC)C(C)(C)C,1.2% (inactive)
15,C[N+]1(C)CCCCC1,6.47% (inactive)
16,CC(Cl)(Cl)Cl,0.869% (inactive)
17,CC(C)[C@]12CC(=O)[C@H](C)[C@H]1C2,-0.757% (inactive)
18,C(COCC1CO1)OCC1CO1 (stereo not given),0.92% (inactive)
19,CCOP(=S)(OCC)SCCl,-0.0882% (inactive)
20,BrCc1ccc(Br)cc1,4.62% (inactive)

row,SMILES,"viability change, negative = cytotoxic"
1,CCNc1nc(Cl)nc(NC(C)(C)C)n1,2.47% (inactive)
2,CCc1ccc(C2CCNCC2)cc1,2.97% [at 35.3 µM] (inactive)
3,ClCCCCCCCl,4.73% (inactive)
4,CCCN1CCC[C@@H]2Cc3nc(N)ncc3C[C@H]21,-4.42% [at 35.3 µM] (inactive)
5,O=C/C=C/c1ccco1,1.39% (inactive)
6,O=C(Cl)C(Cl)Cl,1.52% (inactive)
7,ClCCCCl,0.762% (inactive)
8,CC(C)(N)Cc1ccc(Cl)cc1,-0.0476% [at 35.3 µM] (inactive)
9,C[C@H]1CCCC(=O)CCC/C=C/c2cc(O)cc(O)c2C(=O)O1,-16.1% [at 35.3 µM] (inactive)
10,O=c1[nH]oc2c1CCNC2,0.342% [at 35.3 µM] (inactive)
11,O=[N+]([O-])CCO,-1.02% (inactive)
12,C=C(Cl)CCl,0.354% (inactive)
13,BrCC1CO1 (stereo not given),-9.13% (inactive)
14,CCC(C(N)=O)N1CCCC1=O (stereo not given),0.355% [at 35.3 µM] (inactive)
15,CCOC1Oc2ccc(OS(C)(=O)=O)cc2C1(C)C (stereo not given),0.669% (inactive)
16,O=[N+]([O-])c1cccc(CCl)c1,-3.09% (inactive)
17,CN(C)CCc1c[nH]c2cccc(OP(=O)(O)O)c12,-0.183% (inactive)
18,CCOC(=O)c1ncn2c1CN(C)C(=O)c1c(I)cccc1-2,0.26% [at 35.3 µM] (inactive)
19,CN1COCN(Cc2cnc(Cl)s2)/C1=N\[N+](=O)[O-],0.0922% (inactive)
20,N=C(N)[Se],2.25% (inactive)
